# Measured values from PubChem BioAssay (NCATS).
# Records with an inconclusive call do not appear. Unmarked numbers belong to inactive results. The call rests on the fitted dose curve; in most records, active means well fitted cell-killing curve with a large enough effect; inconclusive means small, poorly fitted or top-dose-only effect; inactive means flat fitted curve, though single readings scatter. Where a SMILES comes first, the peptide text is derived from it. Bridges are numbered along the chain shown (N, C = ends). [ ]: non-standard residue; d: D form. hArg = N=C(N)NCCCC[C@H](N)C(=O)O; Mpa = O=C(O)CCS
# Experiment: qHTS of pediatric cancer cell lines to identify multiple opportunities for drug repurposing: Primary screen for control Hh wild type fibroblast cells (AID 1347106);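 further: a drop in luminescence marks cytotoxicity and a rise apparent proliferation; nearly all actives have a fitted effect of over 55% in size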
# Conditions: Hh wild-type fibroblast viability, CellTiter-Glo luminescence, 48 h; series mostly up to 46 µM; activity change, negative = cytotoxic: at the top concentration
# Text: Drug repurposing or repositioning has been offered as a strategy for drug development in oncology programs. This approach has special potential for childhood cancers and other rare or orphan diseases, where the expected return on new drug development has been a disincentive to pharmaceuticals.
# In this project we exploit the poly-pharmacology of drugs to discover new indications via phenotypic screening of a panel of 19 well-characterized cell lines derived from solid tumors seen in children and adolescents. The goal is to identify approved drugs with previously unrecognized anticancer properties that has the potential to reveal new mechanisms and biological processes involved in carcinogenesis or drug resistance. We employed a titration-based paradigm (quantitative high-throughput screening or qHTS), where all compounds were tested at multiple concentrations for their effect on cell viability. Concentration-response curves (CRCs) were derived directly from the primary screen, and both potency and efficacy values were used to identify compounds with robust bioactivity profiles. We screened the NIH Chemical Genomics Center (NCGC) Pharmaceutical Collection (NPC) and Mechanism Interrogation Plate (MIPE) small molecule collections of approved and investigational compounds against these cell lines; and measured metabolically active cells after 48 hours of compound treatment as a proxy for cell viability.
# Assay Submitter: Nathalia J. Martinez, National Center for Advancing Translational Sciences, National Institutes of Health, Rockville, MD, USA; email: natalia.martinez@nih.gov
# [1] Shen, M et al. Quantitative high-throughput phenotypic screening of pediatric cancer cell lines identifies multiple opportunities for drug repurposing. Oncotarget 2017 Dec 19;9(4):4758-4772. PMID 29435139.
# The cells were obtained from University of North Carolina (UNC), Pediatric Preclinical Testing Program (PPT), and Coriell Institute (CI).
# qHTS cell viability assay:
# Cells were assayed in growth media at a density of 500-1,000 cells/well. Five microliters of cells were dispensed into 1,536-well, white, solid-bottom, TC-treated plates (Greiner Bio One) using a multidrop dispenser and incubated at 37 degrees C, 5% CO2, under a humidified atmosphere for 5 hours. Twenty-three nanoliters of compounds and controls (neutral control DMSO or positive control bortezomib at final concentration of 2.3 µM) were subsequently transferred by Kalypsys pintool. For primary screens, the MIPE collection was tested at 11-point dilutions (final concentrations range from 0.78 nM to 46 µM) and the NPC collection at 8-point dilutions (final concentrations range from 0.59 nM to 46 µM). Compounds tested in follow-up screens were assayed at 11-point dilutions. Cells were incubated for 48 hours, followed by addition of 3 µL of CellTiter-Glo (Promega). After a 15 min incubation at room temperature, samples were analyzed for luminescence intensity using a ViewLux High-throughput CCD imager equipped with clear filters.
# On the % scale 0 is the no-effect control and ±100 the full control effect.
row,SMILES,"activity change, negative = cytotoxic"
1,Cn1c([N+](=O)[O-])cnc1COC(N)=O,7.35%
2,O=C(/C=C/c1ccccc1)OCc1ccccc1,6.22%
3,COc1ccc(O)cc1,13.5%
4,CCOc1cc(NC(C)=O)ccc1C(=O)OC,5.59%
5,C[N+](C)(C)CC[N+]1(C)Cc2c(Cl)c(Cl)c(Cl)c(Cl)c2C1,7.9%
6,O=C(CCBr)N1CCN(C(=O)CCBr)CC1,12.9%
7,CC(=O)OCC(=O)[C@@]1(O)CC[C@H]2[C@@H]3CCC4=CC(=O)C=C[C@]4(C)[C@@]3(F)[C@@H](O)C[C@@]21C,-8.5%
8,COc1ccc(NS(=O)(=O)c2ccc(N)cc2)nn1,-6.26%
9,CC(C)=CCC/C(C)=C/CO,2%
10,Cc1c(N(C)C)c(=O)n(-c2ccccc2)n1C,3.69%
11,Cc1ccc(S(=O)(=O)NC(=O)NC2CCCCCCC2)cc1,13.4%
12,CN1C(=O)CC(c2ccccc2)C1=O (stereo not given),1.4%
13,CC1CCN(CCCC(=O)c2ccc(F)cc2)CC1,4.47%
14,Cc1ncc(CO)c(CN)c1O,7.25%
15,O=C(O)c1ccc[n+]([O-])c1,-0.157%
16,COc1ccccc1Oc1c(NS(=O)(=O)c2ccc(C(C)(C)C)cc2)nc(-c2ncccn2)nc1OCCO,14.1%
17,CCCCCC(C)N (stereo not given),14%
18,N[C@@H](Cc1ccc(O)cc1)C(=O)O,11.3% [at 9.22 µM]
19,Cc1ccc(S(=O)(=O)NC(=O)NC2CCCCC2)cc1,8.22%
20,CC1(C)[C@@H](OC(=O)CCC(=O)O)CC[C@]2(C)[C@H]3C(=O)C=C4[C@@H]5C[C@@](C)(C(=O)O)CC[C@]5(C)CC[C@@]4(C)[C@]3(C)CC[C@@H]12,18.5%

row,SMILES,"activity change, negative = cytotoxic"
1,CC(=O)NCc1c(I)c(NC(C)=O)c(I)c(C(=O)O)c1I,8.16%
2,Cc1ccsc1C(=CCCN1CCC[C@@H](C(=O)O)C1)c1sccc1C,12.2%
3,C=CCSCC1Nc2cc(Cl)c(S(N)(=O)=O)cc2S(=O)(=O)N1 (stereo not given),-0.963%
4,CC(C)(C)C(=O)OCOC(=O)[C@@H]1N2C(=O)[C@@H](NC(=O)[C@H](N)c3ccccc3)[C@H]2SC1(C)C,-2.27%
5,OCc1ccc(Cl)cc1Cl,16%
6,CNc1c2c(nn1C)CCCC2,2.58%
7,FC(F)(F)C(Cl)Br (stereo not given),6.81%
8,NC(=O)[C@@H]1CSSCCC(=O)N[C@@H](CCCCN=C(N)N)C(=O)NCC(=O)N[C@@H](CC(=O)O)C(=O)N[C@@H](Cc2c[nH]c3ccccc23)C(=O)N2CCC[C@H]2C(=O)N1 ([Mpa][hArg]GDWPC-NH2; disulfide 1-7),5.7%
9,CCOC(N)=O,18.5%
10,Cc1cc(C)nc(NS(=O)(=O)c2ccc(N)cc2)n1,10.2%
11,O=C(O)Cc1ccc(CCNS(=O)(=O)c2ccc(Cl)cc2)cc1,8.49%
12,CCCC(O)C(CC)CO (stereo not given),7.91%
13,O=C(O)c1cc(=O)c2ccccc2o1,0.953%
14,COc1ccc(C(=O)NCc2ccc(OCCN(C)C)cc2)cc1OC,6.49%
15,CC1(C)S[C@@H]2[C@H](N=CN3CCCCCC3)C(=O)N2[C@H]1C(=O)O,9.58%
16,CC(=O)N[C@@H](Cc1ccc(O)cc1)C(=O)O,2.11%
17,Nc1ccc(C(=O)Oc2ccccc2)c(O)c1,-4.02%
18,Cc1ccc(C(C)C)c(O)c1,-2%
19,CC(=O)OC[C@H]1O[C@@](COC(C)=O)(O[C@H]2O[C@H](COC(C)=O)[C@@H](OC(C)=O)[C@H](OC(C)=O)[C@H]2OC(C)=O)[C@@H](OC(C)=O)[C@@H]1OC(C)=O,6.62%
20,COc1ccccc1OC(=O)Oc1ccccc1OC,0.0692%
